Assay outcomes as filed in PubChem BioAssay.
A selection: hits, their analogues and other compounds. The true share with any hit is near 4%.
MazF activator = activators of E. coli MazEF toxin-antitoxin RNase, primary screen, biochemical, fluorescence, uHTS; FAM/BHQ RNA-DNA oligo cleavage fluorescence, 5 h; Endoribonuclease toxin MazF (Escherichia coli (strain K12)), P0AE70; 350,000 tested, 0.32% active; activation, % at 20 µM; in the data active = activation above about 50%
Bead autofluor = counter-screen for toxin protease inhibitors: compound fluorescence; 360,000 tested, 3.1% active; AID 624483; fluorescence intensity (no concentration beside the values); compound autofluorescence counterscreen, microsphere flow cytometry; hits give high values; in the data active = fluorescence intensity above about 16000; inconclusive = no clear call, values can overlap the other calls
Anthrax LF prot = Bacillus anthracis LF protease inhibitors, primary screen, biochemical, multiplex microsphere, MLPCN library; 360,000 tested, 0.12% active; Lethal factor (Bacillus anthracis), P15917; inhibition, % at 10 µM; multiplex microsphere protease cleavage assay; note: plate controls were buffer without enzyme for full effect and enzyme alone for no effect
Target sequence (P15917 whole entry, looked up): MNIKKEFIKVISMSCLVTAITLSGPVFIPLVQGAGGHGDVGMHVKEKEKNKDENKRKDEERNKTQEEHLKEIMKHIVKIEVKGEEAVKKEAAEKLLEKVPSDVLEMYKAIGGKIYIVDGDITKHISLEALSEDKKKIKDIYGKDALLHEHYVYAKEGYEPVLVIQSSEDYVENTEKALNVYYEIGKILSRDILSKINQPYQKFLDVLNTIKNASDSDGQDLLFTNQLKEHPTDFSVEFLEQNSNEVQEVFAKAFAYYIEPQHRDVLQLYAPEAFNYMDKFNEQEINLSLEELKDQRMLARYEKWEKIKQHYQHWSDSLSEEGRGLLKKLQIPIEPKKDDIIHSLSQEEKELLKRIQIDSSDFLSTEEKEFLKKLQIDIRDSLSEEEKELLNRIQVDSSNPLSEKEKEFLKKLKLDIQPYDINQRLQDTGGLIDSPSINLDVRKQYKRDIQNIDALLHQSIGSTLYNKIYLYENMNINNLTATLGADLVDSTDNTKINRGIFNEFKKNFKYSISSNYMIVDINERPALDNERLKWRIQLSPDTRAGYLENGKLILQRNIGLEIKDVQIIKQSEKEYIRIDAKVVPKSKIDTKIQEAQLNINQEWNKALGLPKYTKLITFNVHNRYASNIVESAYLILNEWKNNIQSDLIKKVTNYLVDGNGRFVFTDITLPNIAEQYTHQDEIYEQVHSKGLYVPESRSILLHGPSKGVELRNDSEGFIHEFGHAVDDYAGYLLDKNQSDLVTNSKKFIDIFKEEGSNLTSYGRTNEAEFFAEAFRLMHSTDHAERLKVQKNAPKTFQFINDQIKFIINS
VHR inh abs = VHR1 phosphatase inhibitors, primary screen, biochemical, absorbance, uHTS; 290,000 tested, 0.52% active; inhibition, % at 13.3 µM; Dual specificity protein phosphatase 3 (Homo sapiens), P51452; recombinant VHR phosphatase, pNPP absorbance; in the data active = inhibition above about 50%
BoNT F protease = BoNT/F light chain protease inhibitors, primary screen, biochemical, flow cytometry, MLPCN library | 360,000 tested, 0.22% active | Multiplex microsphere protease cleavage assay | AID 588497, 2011 | inhibition, % at 10 µM; in the data active = inhibition above about 35%, passing the limit was not always enough; inconclusive = no clear call, values can overlap the other calls; note: plate controls were buffer without enzyme for full effect and enzyme alone for no effect
BoNT A protease = BoNT/A light chain protease inhibitors, primary screen, biochemical, flow cytometry, MLPCN library. Botulinum neurotoxin type A light chain protease (Clostridium botulinum A str. ATCC 3502). inhibition, % at 10 µM. multiplex microsphere protease substrate cleavage. 360,000 tested, 0.17% active; note: plate controls were buffer without enzyme for full effect and enzyme alone for no effect
Starred values were filed as active, the others as inactive. Cut-off read from the data, not from the text of the source, unless noted: active = inhibition above about 30%; inconclusive = no clear call, values can overlap the other calls; inactive = below that.

Results for C=CCn1c(N)c(C(=O)N2CCOCC2)sc1=S ?
MazF activator: -9.3; Bead autofluor: 19777*; Anthrax LF prot: -1.6; VHR inh abs: 10.8; BoNT F protease: 5.4; BoNT A protease: inconclusive

How did CCOC(=O)c1ccc(S(=O)(=O)N2CCN(CC(=O)NC(=O)NC(C)(C)C)CC2)cc1 do in these assays?
MazF activator: -0.1; Bead autofluor: inconclusive; Anthrax LF prot: -0.1; VHR inh abs: 22.8; BoNT F protease: -9.6; BoNT A protease: inconclusive

Results for O=C(CC(C(=O)N1CCc2ccccc21)n1ccnc1)NCc1cccnc1 (stereo not drawn) ?
MazF activator: 3.3; Bead autofluor: 11226; Anthrax LF prot: -5.0; VHR inh abs: 17.8; BoNT F protease: 0.2; BoNT A protease: -0.5

Results for Cc1ccc(-c2cnn(-c3cccc([N+](=O)[O-])c3)c2N)cc1 ?
MazF activator: -1.0; Bead autofluor: 23689*; Anthrax LF prot: -1.7; VHR inh abs: 10.2; BoNT F protease: -0.4; BoNT A protease: 0.3

How did CCN(CC)Cc1cc(C(C)=O)ccc1OCC(C)C do in these assays?
MazF activator: 5.1; Bead autofluor: 16228*; Anthrax LF prot: -3.0; VHR inh abs: 14.7; BoNT F protease: 0.0; BoNT A protease: -0.1

How did COc1cc(/C=N/n2c(C3CCCCC3)n[nH]c2=S)ccc1O do in these assays?
MazF activator: -13.0; Bead autofluor: 3083; Anthrax LF prot: -10.2; VHR inh abs: 58.2*; BoNT F protease: -7.9; BoNT A protease: -1.5

How did O=C(CSCc1cnn(-c2ccccc2)c1-n1cccc1)N1CCN(Cc2ccccc2)CC1 do in these assays?
MazF activator: -10.8; Bead autofluor: 18611*; Anthrax LF prot: -2.8; VHR inh abs: 34.7; BoNT F protease: 8.5; BoNT A protease: inconclusive

Results for CC1CC(C)CN(c2cc3c(cc2[N+](=O)[O-])C(=O)N(c2ccccc2)C3=O)C1 (stereo not drawn) ?
MazF activator: 19.1; Bead autofluor: 2501; Anthrax LF prot: -2.6; VHR inh abs: 4.5; BoNT F protease: -3.1; BoNT A protease: -0.2

Results for COc1ccc(-c2csc(N(CCc3ccc(OC)c(OC)c3)C(=O)COc3ccccc3)n2)cc1 ?
MazF activator: -4.2; Bead autofluor: 19913*; Anthrax LF prot: -1.9; VHR inh abs: -0.9; BoNT F protease: -1.6; BoNT A protease: inconclusive

Results for O=C(COC(=O)c1ccc2c(c1)OCCO2)Nc1cc(Cl)ccc1Cl ?
MazF activator: 52.8*; Bead autofluor: 4336; Anthrax LF prot: 0.5; VHR inh abs: 17.5; BoNT F protease: -13.1; BoNT A protease: -0.4

How did COc1ccccc1CNC(=O)c1csc2c1CCCC2 do in these assays?
MazF activator: 4.6; Bead autofluor: 4041; Anthrax LF prot: -0.1; VHR inh abs: 13.1; BoNT F protease: -1.3; BoNT A protease: -1.3

Results for CCN(CC)c1ncnc2sc3c(c12)CCC3 ?
MazF activator: 7.5; Bead autofluor: 3166; Anthrax LF prot: 2.0; VHR inh abs: 11.3; BoNT F protease: -16.0; BoNT A protease: 0.4

What do the screens show for `CCOc1ccc(N=C/C=C/c2ccccc2)c(O)c1`?
MazF activator: 15.4; Bead autofluor: 3275; Anthrax LF prot: 0.3; VHR inh abs: -10.3; BoNT F protease: -72.5; BoNT A protease: 35.1*

Results for COC(=O)C1=C(C)NC(C)=C(C(=O)OC)C1c1ccc(N(C)C)cc1 ?
MazF activator: 6.0; Bead autofluor: 23084*; Anthrax LF prot: -0.2; VHR inh abs: 14.2; BoNT F protease: -2.2; BoNT A protease: inconclusive

What do the screens show for `O=C(Nc1ccccc1)Nc1snnc1C(=O)Nc1cccc(O)c1`?
MazF activator: 6.2; Bead autofluor: 5840; Anthrax LF prot: -3.6; VHR inh abs: 4.8; BoNT F protease: -11.2; BoNT A protease: -0.3

How did Clc1ccc(CN2C3=NCCCN3c3ccccc32)cc1 do in these assays?
MazF activator: 5.2; Bead autofluor: 4833; Anthrax LF prot: 1.8; VHR inh abs: 13.4; BoNT F protease: -3.5; BoNT A protease: -0.2

Results for CCC1(C)NC(=O)N(/N=C/c2cc(OC)c(O)c(OC)c2)C1=O (stereo not drawn) ?
MazF activator: 9.9; Bead autofluor: 4236; Anthrax LF prot: -1.7; VHR inh abs: 14.1; BoNT F protease: -3.9; BoNT A protease: -0.1

How did O=C(Oc1c(Cl)cc(Cl)c2cccnc12)N1CCOCC1 do in these assays?
MazF activator: -5.3; Bead autofluor: inconclusive; Anthrax LF prot: inconclusive; VHR inh abs: 3.5; BoNT F protease: 3.5; BoNT A protease: inconclusive

What do the screens show for `Cc1ccc(-n2c(C)cc(C(=O)CSc3n[nH]c(N)n3)c2C)cc1`?
MazF activator: 2.9; Bead autofluor: 10948; Anthrax LF prot: -5.1; VHR inh abs: 29.7; BoNT F protease: -9.3; BoNT A protease: -0.9

How did COc1nnc(-c2ccc(N3CCCCC3)c(NC(C)=O)c2)c2ccccc12 do in these assays?
MazF activator: -0.9; Bead autofluor: 19145*; Anthrax LF prot: 1.8; VHR inh abs: 28.3; BoNT F protease: 2.3; BoNT A protease: inconclusive

What do the screens show for `COc1nnc(-c2ccc(N3CCCCC3)c(NC(=O)C3CCCCC3)c2)c2ccccc12`?
MazF activator: -12.6; Bead autofluor: 13968; Anthrax LF prot: 4.1; VHR inh abs: 29.6; BoNT F protease: -16.0; BoNT A protease: -5.3

Results for OCCCNC(=S)Nc1ccc2nccnc2c1 ?
MazF activator: 8.5; Bead autofluor: 4262; Anthrax LF prot: -1.8; VHR inh abs: 38.3; BoNT F protease: 2.8; BoNT A protease: -0.2

How did COc1cccc(N2CCN(C(=S)NCc3ccco3)CC2)c1 do in these assays?
MazF activator: -3.1; Bead autofluor: 16347*; Anthrax LF prot: -6.2; VHR inh abs: 28.7; BoNT F protease: -4.3; BoNT A protease: -1.4

Results for COc1ccccc1-c1nc(C#N)c(N2CCN(c3ccccc3)CC2)o1 ?
MazF activator: 1.4; Bead autofluor: 2872; Anthrax LF prot: -2.9; VHR inh abs: 8.3; BoNT F protease: -0.7; BoNT A protease: -0.3

What do the screens show for `CCCCn1c(SCC(=O)Nc2nnc(C(C)C)s2)nc2c1c(=O)n(C)c(=O)n2C`?
MazF activator: -1.3; Bead autofluor: 20755*; Anthrax LF prot: 0.1; VHR inh abs: 8.2; BoNT F protease: 0.6; BoNT A protease: -0.3

What do the screens show for `Cc1ccc[n+](-c2nc([O-])sc2C=O)c1`?
MazF activator: 69.0*; Bead autofluor: 4884; Anthrax LF prot: -7.8; VHR inh abs: 40.9; BoNT F protease: -2.4; BoNT A protease: -1.6

What do the screens show for `O=C(c1cccc([N+](=O)[O-])c1)N1CCCC(C(=O)N2CCCCCC2)C1` (stereo not drawn)?
MazF activator: 0.4; VHR inh abs: 3.8

Results for Cc1nnc(SCc2ccccc2F)n1NCc1cccs1 ?
MazF activator: 0.3; Bead autofluor: 22098*; Anthrax LF prot: 2.1; VHR inh abs: 10.9; BoNT F protease: 1.3; BoNT A protease: 3.5
